TbPYK inhibitor = inhibitors of Trypanosoma brucei pyruvate kinase. Q57TT1. TbPYK enzyme, Kinase-Glo Plus ATP luminescence, 45 min. Potency, µM (doses to about 76.8 µM), actives largely listed as inhibitors. 410,000 compounds, 0.12% hits. AID 624173; further: nearly all actives have a fitted effect of over 50% in size
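Assay buffer: 50 mM TEA pH 7.2, 100 mM KCl, 10 mM MgCl2, 0.05% BSA, 0.01% Tween-20. Pyruvate kinase from T. brucei plus substrate met compound, then ADP (130 uM final). Luminescence was read post 45 min RT.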
CHX counter = affects cycloheximide protein synthesis inhibition readout, counter-screen | cell reporter, cycloheximide protein synthesis inhibition counterscreen | max response, % | 300,000 compounds, 12% hits | AID 2314; in the data active means max response mostly above about 13%, no sharp cut-off; inactive means mostly below about 14%; further: read at 38.3 µM for the half of the compounds with a filed dose
LmPK inhibitor = blocks Leishmania mexicana pyruvate kinase activity; 290,000 compounds, 0.37% hits; Q27686; AID 1721; purified LmPK, Kinase-Glo ATP luminescence, 1 h; Potency, µM (top dose mostly 57.5 µM), usual class: inhibitors
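Screened at intermediate enzyme activity to detect both inhibitors and activators: LmPK at 0.1 nM, with a 0.5 nM enzyme column as activation reference. PEP 0.5 mM, ADP 0.1 mM; ATP detected by luminescence after 1 h.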
Shiga toxin inh = inhibitors of Shiga toxin in Vero cells | AID 2315 | Vero cells, Shiga toxin protein synthesis inhibition reporter | 290,000 compounds, 9.2% hits | inhibition, % at 38.7 µM; in the data active means inhibition mostly above about 28%, no sharp cut-off; inactive means mostly below about 43%
Sm TGR inh = blocks Schistosoma mansoni thioredoxin glutathione reductase | purified TGR, DTNB reduction, TNB absorbance 405 nm | Potency, µM (top dose mostly 114 µM), hits mostly inhibitors | 360,000 compounds, 3% hits; further: nearly all actives have a fitted effect of over 60% in size
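First, TGR (20 nM dispensed) and NADPH were mixed with compound. Second, a 15 min room-temperature incubation followed. Third, further NADPH and then DTNB were added to start the reaction. Finally, TNB absorbance was monitored kinetically.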
Giardia FBPA inh = blocks Giardia fructose-bisphosphate aldolase activity | A8B2U2 | purified Giardia FBPA | Potency, µM (titrated, usually from 59.6 µM), usual class: inhibitors | 290,000 compounds, 0.71% hits; further: nearly all actives have a fitted effect of over 55% in size
Target sequence (A8B2U2 whole entry, looked up): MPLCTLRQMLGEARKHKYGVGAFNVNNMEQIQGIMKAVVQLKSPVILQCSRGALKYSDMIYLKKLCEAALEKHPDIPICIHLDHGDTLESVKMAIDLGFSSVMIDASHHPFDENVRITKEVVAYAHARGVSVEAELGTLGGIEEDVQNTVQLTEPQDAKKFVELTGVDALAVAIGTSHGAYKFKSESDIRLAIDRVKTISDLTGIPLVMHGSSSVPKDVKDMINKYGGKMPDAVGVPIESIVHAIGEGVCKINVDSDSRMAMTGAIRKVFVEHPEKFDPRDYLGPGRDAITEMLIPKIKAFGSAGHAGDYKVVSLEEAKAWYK
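40 nM FBPA preincubated 10 min at RT with compound (up to 57.5 uM final), then substrate plus GAPDH/TPI/NAD/arsenate coupling and diaphorase/resazurin added. Fluorescence read after 20 min at RT, 525/598 nm.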
A number is an active result; [ ] = dose if it differs, or a comment. Shown is part of a subset that was picked to be rich in hits. Unless noted, the call rests on the fitted dose curve; in most records, active means well fitted curve in the direction sought with a large enough effect; inconclusive means small, poorly fitted or top-dose-only effect, or another doubt; inactive means no such curve, though single readings can be large; an effect the other way counts as inactive or inconclusive.

Screening CCc1cccc(C)c1NC(=O)c1cc(S(=O)(=O)N(Cc2ccc(C(=O)OC)cc2)Cc2ccc(OC)c(OC)c2)ccc1F returned TbPYK inhibitor inactive and Sm TGR inh inactive.
Screening O=C(N/N=C/c1ccc(O)cc1)c1cc(C23CC4CC(CC(C4)C2)C3)[nH]n1 returned TbPYK inhibitor inactive, CHX counter inactive, LmPK inhibitor inactive, Shiga toxin inh inactive, Sm TGR inh inactive and Giardia FBPA inh inactive.
O=S(=O)(c1ccc(Cl)cc1)N1CCN(c2ncnc3sccc23)CC1 was read as TbPYK inhibitor inactive.
For COC(=O)CCCC(=O)NCC1(N(C)Cc2ccccc2)Cc2ccccc2C1 the results were TbPYK inhibitor inactive, CHX counter inactive, LmPK inhibitor inactive, Shiga toxin inh inactive, Sm TGR inh inactive and Giardia FBPA inh inactive.
`N#C/C(=C\c1ccccc1C(=O)O)c1nc2ccccc2[nH]1` gave TbPYK inhibitor inactive, CHX counter 17, LmPK inhibitor inactive, Shiga toxin inh 49, Sm TGR inh inactive and Giardia FBPA inh inactive.
For CCc1ccc(C(=O)NC(=S)Nc2ccc(N3CCOCC3)cc2)cc1 the results were TbPYK inhibitor inactive, CHX counter inactive, LmPK inhibitor inactive, Shiga toxin inh inactive, Sm TGR inh inconclusive and Giardia FBPA inh inactive.
For O=S(=O)(c1ccc(-n2cnnn2)cc1)N1CCN(c2cccc(C(F)(F)F)c2)CC1 the results were TbPYK inhibitor inactive and Sm TGR inh inactive.
CN(C)CCCN(C(=O)COc1ccccc1)c1nc2cc3c(cc2s1)OCCO3 was read as TbPYK inhibitor inactive, CHX counter 24, LmPK inhibitor inactive, Shiga toxin inh inactive and Sm TGR inh inactive.
Cc1cccc(C(=O)Nc2ccc(N3CC=C(c4ccccc4C)CC3)c(C(=O)O)c2)c1 was read as TbPYK inhibitor inactive and Sm TGR inh inactive.
Cc1nc2sc(C(c3ccco3)N3CC(C)OC(C)C3)c(O)n2n1 (configuration not stated) was read as TbPYK inhibitor inactive, CHX counter inactive, LmPK inhibitor inactive, Shiga toxin inh inactive, Sm TGR inh 45µM and Giardia FBPA inh inconclusive.
Screening Cc1nc(N2C(=O)c3oc4ccccc4c(=O)c3C2c2cccc(OCCC(C)C)c2)sc1C (configuration not stated) returned TbPYK inhibitor inactive and Sm TGR inh inactive.
For Cc1cccc(CS(=O)(=O)c2ncc(Cl)c(C(=O)NCc3ccccc3)n2)c1 the results were TbPYK inhibitor inactive, CHX counter 24, LmPK inhibitor inactive, Shiga toxin inh 38 and Sm TGR inh 7.9µM.
`CCOC(=O)c1ccc(N/C=C/C(=O)c2ccc(OC)cc2)cc1` gave TbPYK inhibitor inactive, CHX counter inactive, LmPK inhibitor inactive, Shiga toxin inh inactive, Sm TGR inh inactive and Giardia FBPA inh inactive.
Screening Cc1cccc2cc(CN(CCCN3CCOCC3)Cc3nnnn3C(C)(C)C)c(=O)[nH]c12 returned TbPYK inhibitor inactive, CHX counter inactive, LmPK inhibitor inactive, Shiga toxin inh inactive, Sm TGR inh inconclusive and Giardia FBPA inh inactive.
COc1ccc(CC(=O)O/N=C(\N)Cc2ccc(OC)cc2)cc1 was read as TbPYK inhibitor inactive, CHX counter inactive, LmPK inhibitor inactive, Shiga toxin inh inactive and Sm TGR inh inactive.
Screening N#C/C(=C\c1cccc(OC(=O)c2cccs2)c1)C(N)=O returned TbPYK inhibitor inactive, CHX counter inactive, LmPK inhibitor inactive, Shiga toxin inh inactive, Sm TGR inh inactive and Giardia FBPA inh inactive.
Screening Fc1cccc(CSc2nc3ncc(Cl)cc3[nH]2)c1 returned TbPYK inhibitor inactive, CHX counter 19.9, LmPK inhibitor inactive, Shiga toxin inh inactive, Sm TGR inh inactive and Giardia FBPA inh inactive.
`O=C(C1=NN[C@@H]2C(=O)N(c3cccc(C(F)(F)F)c3)C(=O)[C@H]12)c1cnccn1` gave TbPYK inhibitor inactive, CHX counter inactive, LmPK inhibitor inactive, Shiga toxin inh inactive, Sm TGR inh 18µM and Giardia FBPA inh inactive.
For Cc1ccc(OC(=O)COc2ccccc2C)c(-n2nc3ccccc3n2)c1 the results were TbPYK inhibitor inactive, CHX counter 43, LmPK inhibitor inconclusive, Shiga toxin inh 69, Sm TGR inh inactive and Giardia FBPA inh inactive.
`CCOc1cc(/C=C2\C(=O)N(Cc3ccc(C)cc3)C(C)=C2C(=O)OC)ccc1O` gave TbPYK inhibitor inactive, CHX counter inactive, LmPK inhibitor inactive, Shiga toxin inh inactive, Sm TGR inh 22.4µM and Giardia FBPA inh inactive.
Screening O=C(/C=C/c1ccccc1[N+](=O)[O-])c1ccccc1Br returned TbPYK inhibitor inactive, CHX counter 14, LmPK inhibitor inactive, Shiga toxin inh 47, Sm TGR inh inactive and Giardia FBPA inh inactive.
Screening Cc1ccccc1NC(=O)N1CCCC(c2nc(-c3ccc(F)cc3)no2)C1 (configuration not stated) returned TbPYK inhibitor inactive, CHX counter 24, LmPK inhibitor inactive, Shiga toxin inh 110, Sm TGR inh inactive and Giardia FBPA inh inactive.
`CCC(C)NC(=O)c1cc2c(=O)n3ccccc3nc2s1` (configuration not stated) gave TbPYK inhibitor inactive, CHX counter 35, LmPK inhibitor inactive, Shiga toxin inh 32, Sm TGR inh inactive and Giardia FBPA inh inactive.
CN(C)CCCN(C(=O)c1ccc(S(=O)(=O)N2CCc3ccccc32)cc1)c1nc2ccc(Cl)cc2s1 was read as TbPYK inhibitor inactive, CHX counter inactive, LmPK inhibitor inactive, Shiga toxin inh inactive and Sm TGR inh inactive.
For Cc1ccc(-n2ncc3c(NNC(=O)c4ccco4)ncnc32)cc1Cl the results were TbPYK inhibitor inactive, CHX counter 57, LmPK inhibitor inactive, Shiga toxin inh inactive, Sm TGR inh inactive and Giardia FBPA inh inactive.
Screening O=C(Nc1ccc2c(c1)OCO2)N1CCN(Cc2ccco2)CC1 returned TbPYK inhibitor inactive, CHX counter 13, LmPK inhibitor inactive, Shiga toxin inh inactive, Sm TGR inh inactive and Giardia FBPA inh inactive.
COc1ccc(-c2noc(-c3ccc(NC4CCCC4)c([N+](=O)[O-])c3)n2)cc1OC was read as TbPYK inhibitor inactive and Sm TGR inh inactive.
O=C(O)/C=C/C(=O)Nc1ccc(OCc2ccccc2)cc1 was read as TbPYK inhibitor inactive, CHX counter 19, LmPK inhibitor inactive, Shiga toxin inh inactive, Sm TGR inh inactive and Giardia FBPA inh inactive.
`C[C@H]1Cc2c(COc3ccccc3)nc3c(c2CO1)CN(C(=O)c1ccco1)CC3` gave LmPK inhibitor inactive[11.5 µM] and Giardia FBPA inh inactive[12.9 µM].
COC(=O)[C@H]1C[C@H]2CC[C@H](O)C[C@H]2N1Cc1c(F)cccc1Cl was read as Giardia FBPA inh inactive.
`COC(=O)C/C=C\[C@@H](C)[C@@H](/C=N\OC[C@@H](O)[C@H]1O[C@H]2OC(C)(C)O[C@H]2[C@@H]1O)OC` gave Giardia FBPA inh inactive[12.9 µM].
For COc1ccccc1C(=O)COC(=O)c1cc(=O)[nH]c2ccccc12 the results were TbPYK inhibitor inactive and Sm TGR inh inactive.
For Cc1ccc([N+](=O)[O-])cc1 the results were TbPYK inhibitor inactive and Sm TGR inh inactive.
